Measured values as given in PubChem BioAssay (NCI).
The panel holds about 83,000 compounds, 20% with a hit somewhere; the sample as a whole holds those more often.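 Step 1: grow cells in 96-well plates. Step 2: add test compound at a single concentration. Step 3: incubate 48 h. Step 4: record percent growth.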

Experiments:
Assay in all cases: NCI-60 one-dose screen, 48 h (100 = growth as untreated, 0 = no growth, -100 = all killed)
Details in all cases: 10 µM unless noted; active = growth percent below 10; inactive = the rest
[1] = tested on: NCI-H23 lung
[2] = tested on: NCI-H226 lung
[3] = tested on: NCI-H322M lung
[4] = tested on: HOP-62 NSCLC
[5] = tested on: NCI-H460 lung
[6] = tested on: HOP-92 NSCLC
[7] = tested on: NCI-H522 lung
[8] = tested on: A549/ATCC NSCLC
[9] = tested on: 786-0 renal
[10] = tested on: COLO 205 colon
[11] = tested on: DU-145 prostate
[12] = tested on: K-562 leukemia
[13] = tested on: MALME-3M melanoma
[14] = tested on: MDA-MB-231 breast
[15] = tested on: RXF 393 renal
[16] = tested on: SF-268 CNS
[17] = tested on: SF-295 CNS
[18] = tested on: SF-539 CNS
[19] = tested on: UACC-257 melanoma
[20] = tested on: M14 melanoma

Measured: growth

N#Cc1ccc(OC(=O)Nc2c(Cl)cc(Cl)cc2Cl)cc1
inactive: [1] 109% | [2] 107% | [3] 100% | [4] 103% | [5] 139% | [6] 98.9% | [7] 89.8% | [8] 96.3% | [9] 100% | [10] 128% | [11] 111% | [12] 101% | [13] 95% | [14] 101% | [15] 125% | [16] 112% | [17] 108% | [18] 91.7% | [19] 97.7% | [20] 112%

COC1CC(OC(=O)c2ccc([N+](=O)[O-])cc2)C(COC(=O)c2ccc([N+](=O)[O-])cc2)O1 (stereo not given)
inactive: [1] 105% | [2] 88.9% | [3] 113% | [4] 118% | [5] 105% | [6] 82.8% | [7] 118% | [8] 103% | [9] 105% | [10] 112% | [11] 119% | [12] 107% | [13] 140% | [14] 105% | [15] 103% | [16] 112% | [17] 94.5% | [18] 105% | [19] 91.9% | [20] 110%

CN(C)c1ccc2c(N(C)C)cc(N(C)C)nc2c1
inactive: [1] 97.5% | [2] 83.2% | [3] 64.9% | [4] 82.1% | [5] 82.7% | [6] 69.8% | [7] 79.3% | [8] 98.5% | [9] 94.8% | [10] 65% | [11] 93% | [12] 64.4% | [13] 98.4% | [14] 64.2% | [15] 97.7% | [16] 91.6% | [17] 65.9% | [18] 84.9% | [19] 122% | [20] 81.7%

O=C(O)c1ccc(OCc2ccccc2)cc1
inactive: [1] 95.5% | [2] 90.2% | [3] 93.5% | [4] 93% | [5] 108% | [6] 93.2% | [7] 92.4% | [8] 94.5% | [9] 99.4% | [10] 104% | [11] 109% | [12] 108% | [13] 102% | [14] 92.7% | [15] 112% | [16] 106% | [17] 96.2% | [18] 97.5% | [19] 89.9% | [20] 103%

O=C(Nc1cccc(Cl)c1)c1ccc(Cl)cc1Cl
inactive: [1] 99.4% | [2] 94.7% | [3] 103% | [4] 92.3% | [5] 95.1% | [6] 95.7% | [7] 78.1% | [8] 81.1% | [9] 88.4% | [10] 101% | [11] 99.3% | [12] 90.9% | [13] 96.6% | [14] 97.9% | [15] 110% | [16] 96.2% | [17] 94.6% | [18] 103% | [19] 99.7% | [20] 93.7%

CC(=O)Nc1ccc(O)c(C)c1
inactive: [1] 99.8% | [2] 95% | [3] 100% | [4] 98% | [5] 104% | [6] 100% | [7] 93.5% | [8] 88.1% | [9] 105% | [10] 109% | [11] 109% | [12] 98.6% | [13] 98.8% | [14] 96.9% | [15] 116% | [16] 100% | [17] 105% | [18] 100% | [19] 87.8% | [20] 100%

C=COC(=O)C(C)(C)C
inactive: [1] 102% | [2] 109% | [3] 104% | [4] 104% | [5] 104% | [6] 71.7% | [7] 93.7% | [8] 105% | [9] 96.2% | [10] 104% | [11] 110% | [12] 103% | [13] 95.5% | [14] 113% | [15] 105% | [16] 103% | [17] 93.1% | [18] 102% | [19] 107% | [20] 107%

CCNc1ccc2ccccc2c1N=Nc1ccc(N=Nc2ccccc2)cc1
inactive: [1] 99.4% | [2] 83.6% | [3] 101% | [4] 102% | [5] 84.7% | [6] 98.1% | [7] 90.2% | [8] 102% | [9] 108% | [10] 100% | [11] 121% | [12] 125% | [13] 128% | [14] 93.4% | [15] 118% | [16] 117% | [17] 107% | [18] 104% | [19] 123% | [20] 104%

CCC(=O)Oc1c(C)cc(O)c2ccccc12
inactive: [1] 83.5% | [2] 86.8% | [3] 87.4% | [4] 79.5% | [5] 95.6% | [6] 79.5% | [7] 84.5% | [8] 93.4% | [9] 84.7% | [10] 110% | [11] 107% | [12] 73.4% | [13] 113% | [14] 88.6% | [15] 92.4% | [16] 90.9% | [17] 83.4% | [18] 91.6% | [19] 94.4% | [20] 95.2%

COC1C(=O)CCC2(CO2)C1(O)C1(C)OC1CCC(C)C (stereo not given)
inactive: [1] 69.5% | [2] 85.2% | [3] 76.8% | [4] 71.5% | [5] 20.5% | [6] 67.5% | [7] 62.8% | [8] 56.2% | [9] 81.2% | [10] 65.9% | [11] 48.7% | [12] 47.6% | [13] 103% | [14] 107% | [15] 69.5% | [16] 74.6% | [17] 72.9% | [18] 88% | [19] 39.9% | [20] 56.5%

OCC1CCC(O)C(CO)N1 (stereo not given)
inactive: [1] 110% | [2] 104% | [3] 113% | [4] 101% | [5] 107% | [6] 119% | [7] 103% | [8] 94.2% | [9] 109% | [10] 95% | [11] 113% | [12] 116% | [13] 106% | [14] 106% | [15] 107% | [16] 106% | [17] 91% | [18] 87.9% | [19] 110% | [20] 96.5%
